Screening results deposited in PubChem by several laboratories.
Rows were chosen to be rich in hits. Some 1.5% of all compounds tested hit in one or more screens of this group.
LANA-H2A inh: blockers of LANA interaction with H2A/H2B – biochemical, FP readout, HTS, primary screen; Protein LANA1 (Human herpesvirus 8 type P (isolate GK18)), Q9QR71; cell-free LANA-H2A/H2B peptide, fluorescence polarization; inhibition, % (concentration not given with the values); hit rate 0.6% among 320,000; AID 2629, 2010; in the data active = inhibition mostly above about 10%, no sharp cut-off; inactive = mostly below about 6.7%
eLon inh: inhibitors of E. coli Lon protease, primary screen, biochemical, fluorescence polarization. inhibition, % at 7.94 µM. P0A9M0. hit rate 0.42% among 360,000. purified E. coli Lon protease; in the data active = inhibition above about 13%, passing the limit was not always enough
Keap1-Nrf2 PPI: Keap1-Nrf2 protein-protein interaction inhibitors, primary screen, biochemical, fluorescence polarization, single point; inhibition, % at 9.4 µM; AID 504523, 2011; hit rate 0.15% among 340,000; Kelch-like ECH-associated protein 1 (Homo sapiens), Q14145; Keap1 Kelch-Nrf2 peptide fluorescence polarization, 1536-well; in the data active = inhibition above about 12%; inconclusive = no clear call, values can overlap the other calls; inactive = below about 7.3%;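 also: human Keap1 Kelch domain with fluorescein labeled Nrf2 9mer peptide probe; higher means more block of Keap1 binding to Nrf2 peptide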
GLD-1 TGE inh: GLD-1/TGE RNA complex disruptors, primary screen, biochemical, fluorescence polarization; purified GLD-1 + fluorescein TGE RNA; inhibition, % at 5.96 µM; hit rate 0.44% among 320,000; AID 2280, 2010;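 active = percent inhibition above a per-plate cutoff, the plate mean of test compounds plus 3 SD, cut at about 30% in these data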
EBV gp42 block: Epstein-Barr virus gp42 inhibitors, primary screen, biochemical, uHTS, fluorescence polarization. Glycoprotein 42 (Epstein-Barr virus (strain AG876)), Q1HVG2. Fluorescence polarization binding assay, mP read-out. AID 1085, 2008. inhibition, % (tested at 21.74 µM). hit rate 0.42% among 220,000; in the data active = inhibition above about 50%
LANA DNA inh: inhibitors of KSHV C-LANA binding to DNA, primary screen, biochemical, fluorescence polarization, FAM-LBS DNA, MBP-C-LANA, single point; inhibition, % at 9 µM; hit rate 0.078% among 340,000; AID 504423, 2011;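 active = highest replicate inhibition at or above 60% at 9 µM, even if other replicates fall short; inactive = all replicates below 60% inhibition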
Hits are given with their value; i = inactive; ? = inconclusive; nt = not tested or not shown; + = active, no number; ! = repeats disagree.

SMILES	LANA-H2A inh	eLon inh	Keap1-Nrf2 PPI	GLD-1 TGE inh	EBV gp42 block	LANA DNA inh
Cc1ccccc1NC(=S)N1CCC(C(=O)c2ccc(F)cc2)CC1	28	i	i	i	i	i
CNc1nnc(C(F)(F)F)s1	16	i	i	i	i	i
CCOC(=O)C(=O)/C(=C\N(C)C)c1onc(-c2ccccc2Cl)c1C(=O)OC	i	i	i	i	i	i
COc1cccc(CNC(=O)C2CCCN(c3nc4ccccc4o3)C2)c1 (stereo unspecified)	14	i	i	i	i	i
CC(C(=O)Oc1ccc2c(c1)OCO2)N1C(=O)c2ccccc2C1=O (stereo unspecified)	20.9	nt	nt	i	i	nt
CCN1/C(=C/c2ccc3cc(C)ccc3[n+]2C)Sc2ccc3sccc3c21	nt	i	i	nt	+	i
N#Cc1ccc(C#Cc2ccc3oc4ccccc4c(=O)c3c2)cc1	25	i	i	i	nt	i
CC(=O)c1cccc(Nc2c3c(nc4ccccc24)CCC3)c1	i	i	i	i	nt	i
CC1OC(CC(=O)O)CC2=C1C(=O)c1c(O)cccc1C2=O (stereo unspecified)	nt	i	i	nt	nt	i
COC(=O)COc1ccc(S(=O)(=O)NCc2ccc3c(c2)OCO3)cc1C	i	i	i	i	nt	i
CCOC(=O)C1C(=O)C=C(c2ccc([N+](=O)[O-])cc2)CC1c1ccccc1 (stereo unspecified)	i	i	i	i	i	i
COc1ccccc1NC(=O)CN1C(=O)COc2ccc(S(=O)(=O)N3CCCCCC3)cc21	i	i	i	i	nt	i
Cc1ccccc1Nc1nnc(SCc2cc([N+](=O)[O-])cc3c2OCOC3)s1	24	i	i	i	i	i
O=C(N/N=C\c1c[nH]c2ccccc12)c1ccc(O)cc1	74	i	i	nt	nt	i
Cc1noc(C)c1COC(=O)c1cc(S(=O)(=O)N2CCOCC2)ccc1F	31	i	i	i	nt	i
COc1cccc(NC(=O)CSc2ccc3nnc(-c4cccnc4)n3n2)c1	i	i	i	i	nt	i
CC(C)(C)N(Cc1ccccc1)C(=O)CN1C(=O)c2ccccc2C1=O	i	i	i	nt	nt	i
O=C1/C(=C/c2cccnc2)SC(=S)N1Cc1ccco1	nt	i	i	nt	nt	i
CC(C)(C)c1ccc(Cn2c(=O)cnc3ccccc32)cc1	17	i	i	i	nt	i
O=[N+]([O-])c1cc2c(c(CSc3nnc(Nc4ccccc4)s3)c1)OCOC2	i	i	i	i	i	i
CN(C(=O)CCc1nnc(-c2ccc(-c3ccccc3)cc2)o1)C1CCOCC1	14.8	i	i	i	nt	i
Cc1cccc(NC(=O)COC(=O)Cc2cccc(C(F)(F)F)c2)c1C	+	i	i	i	i	i
CC1=CC2=NC(=O)CC(C)(C(=O)N(CC(=O)NC3CCCC3)c3ccccc3F)N2C=C1 (stereo unspecified)	i	i	i	i	nt	i
O=C(CN1CCCCC1)Nc1ccc(S(=O)(=O)N2CCCCCC2)cc1	i	i	i	i	i	i
COc1nc(N/N=C/c2ccc(-c3cccc([N+](=O)[O-])c3)o2)nc(N2CCOCC2)n1	nt	nt	nt	nt	92	nt
SMILES	LANA-H2A inh	eLon inh	Keap1-Nrf2 PPI	GLD-1 TGE inh	EBV gp42 block	LANA DNA inh
COC(=O)C1CCN(C(=O)c2ccc(SC)cc2OC)CC1	12.4	i	i	i	i	i
O=C(c1ccc(-c2ccccc2)c(F)c1)C1CCCN(C(=O)c2cncs2)C1 (stereo unspecified)	14	i	i	i	i	i
CC(=O)Nc1cccc(CNCc2cccc(NC(C)=O)c2)c1	i	i	i	i	i	i
CCOC(=O)C1CCN(C(=O)c2ccccc2Oc2ccccc2)CC1	i	i	i	i	i	i
C[C@]12CCC3c4ccc(O)cc4CCC3C1CC/C2=N\N (stereo partly specified)	i	i	i	i	nt	i
CC1(C(=O)NS(=O)(=O)c2ccc(Br)cc2)CCN1C(=O)c1cccc(F)c1 (stereo unspecified)	nt	i	nt	nt	nt	nt
COc1cncc(C#Cc2ccccn2)c1	nt	i	nt	nt	nt	nt
Cn1cncc1C#Cc1c(C=O)n(C)c2ccccc12	i	i	i	i	nt	i
O=C(NCCCO)Nc1ccc2nc(-c3ccco3)c(-c3ccco3)nc2c1	i	nt	nt	54	67	nt
CCOc1ccc(CCNC(=O)COC(=O)c2nn(C)c(=O)c3ccccc23)cc1OCC	12.2	i	i	i	nt	i
Nc1cccc2c(O)cccc12	i	i	i	i	nt	i
O=C(Cc1ccc(Cl)cc1)N1CCc2ccccc2C1	20	i	i	i	nt	i
COc1ccc(Cc2nnc(Cl)c3ccccc23)cc1OC	i	i	i	i	nt	i
CC(C)(C)c1nnc(N/N=C/c2cc(Br)ccc2O)n(N)c1=O	+	i	i	i	i	i
COc1cc(C(=O)NCC(=O)OCC(=O)N2CCc3ccccc32)cc(OC)c1OC	i	i	i	i	i	i
CCCNC(=O)C1(C)CCN(C(=O)c2sccc2C)C1 (stereo unspecified)	nt	i	nt	nt	nt	nt
CCOC(=O)C1(Cc2ccccc2C(F)(F)F)CCN(CCCn2cccn2)CC1	14.3	i	i	i	i	i
O=C(C[C@@H]1C/C=C\C[C@@H](NC(=O)OCC2c3ccccc3-c3ccccc32)C(=O)OCCNC1=O)N[C@@H](CO)Cc1ccccc1	+	i	i	i	nt	i
O=C(O)CCCC1(C(=O)O)CCCC1	nt	i	i	nt	nt	i
CCSc1nnc(-c2sc3nnc(-c4ccccc4)c(-c4ccccc4)c3c2N)o1	i	i	i	i	167	i
COc1ccccc1CNC(=O)COC(=O)c1cc(=O)c2ccccc2o1	16.7	i	i	i	nt	i
CCCCC(=O)N(C)c1c(CC)nc2c(OCc3cc(Cl)cc(Cl)c3)cccn12	nt	i	nt	nt	nt	nt
C=CCn1cccc(C(=O)Nc2ccc(OC)c(OC)c2)c1=O	i	i	i	i	i	i
COc1cc(CN(C)c2ncnc3sccc23)ccc1OC(F)F	16	i	i	i	nt	i
Nc1nc(-c2ccccc2)c(-c2ccccc2)o1	29	i	i	i	i	i
CCOC(=O)c1c(Nc2ccccc2N)cc(C)nc1C	i	i	i	i	81	i
Cc1cc(C(O)c2ncc(-c3ccccc3F)[nH]2)ccc1F (stereo unspecified)	nt	i	nt	nt	nt	nt
